Drawing on PubChem BioAssay, this text covers outcome, potentiation and inhibition for 15 compounds.

The subject of assay [1] is TRPC4 beta (transient receptor potential cation channel C4), mouse. The assay is described as follows: activators of mouse TRPC4 channel, confirmation, cell-based, Fluo4 calcium, HEK293 TRPC4beta/mu-opioid, duplicates, 10 µM (AID 2426;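 active = fluorescence ratio normalized to control raised more than 50% in primary screen plus both repeat runs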). Particulars: Fluo4 calcium fluorescence, at 10 µM; active compounds read high.
Assay [2] relates to transient receptor potential cation channel C4 beta (TRPC4), mouse. The experiment in a line: activators of mouse TRPC4 channel, confirmation, cell-based, second round, Fluo4, HEK293 TRPC4beta/mu-opioid, 1 µM (AID 2461;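 active = primary screen active and over 50% activation in each of two duplicate runs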). The following applies: Fluo4 calcium fluorescence, at 1 µM; active compounds read high.
In assay [3] the test system is TRPC4 (transient receptor potential cation channel C4 beta), mouse. The assay is described as follows: positive allosteric modulators of mouse TRPC4, confirmation, cell-based, second round, Fluo-4, HEK293 TRPC4beta/mu-opioid, 1 µM (AID 2554;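 active = primary screen hit whose fluorescence ratio, in both repeats, exceeds the weak agonist control mean by 3 SD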). The following applies: DAMGO EC20, Fluo-4 calcium flux, at 1 µM; active compounds read high. Background: A change in cytosolic calcium serves as a functional read-out for many receptors and channels.

In assay [4] the test system is TRPC4 beta (transient receptor potential cation channel C4), mouse. The assay is described as follows: positive allosteric modulators of mouse TRPC4, confirmation, cell-based, Fluo-4, HEK293 TRPC4beta/mu-opioid (AID 2555;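 active = primary screen hit whose calcium fluorescence ratio, in both repeats, exceeds the weak agonist control mean by 3 SD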). The following applies: DAMGO EC20, Fluo-4 calcium flux, at 10 µM; active compounds read high.
Assay [5] addresses Short transient receptor potential channel 4 (Mus musculus) (UniProt Q9QUQ5). The experiment in a line: inhibitors of mouse TRPC4 channel, confirmation, cell-based, Fluo4, HEK293 TRPC4beta/mu-opioid (AID 2636;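 active = calcium signal cut by more than 3 SD below the full-agonist control yet still positive, in both repeats and the earlier primary screen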). The following applies: DAMGO, Fluo4 calcium flux, at 10 µM; active compounds read high.
For assay [6] the target is unchanged. The experiment in a line: inhibitors of mouse TRPC4 channel, confirmation, cell-based, second round, Fluo4, HEK293 TRPC4beta/mu-opioid, 1 µM (AID 2637;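 active = calcium signal ratio cut to more than 3 SD under the fully stimulated control mean yet still positive, in both repeats and the primary screen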;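 as to inhibition: percent of integrated ratio relative to wells lacking test compound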). The following applies: Fluo4 calcium flux, DAMGO, at 1 µM; active compounds read high.
Assay [7] shares this target. The experiment in a line: mouse TRPC4 channel activators, dose response, cell-based, HEK293 TRPC4/mu-opioid, Fluo-4 calcium (AID 434937;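 active = primary screen activator hit with a dose response curve and TRPC4 channel activation at any tested dose; inactive = no activation, no dose response, or not a primary hit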).
The target is the same in assay [8]. The experiment in a line: TRPC4 positive allosteric modulators, dose response, cell-based, HEK293 TRPC4/mu-opioid, Fluo-4 calcium, EC20 DAMGO (AID 434941).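 Also: calcium entry triggered by an EC20 dose of DAMGO at the co-expressed mu-opioid receptor.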
Assay [9] shares this target. The experiment in a line: mouse TRPC4 channel inhibitors, dose response, cell-based, HEK293 TRPC4/mu-opioid, Fluo-4 calcium (AID 434942;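 active = primary screen inhibitor hit that blocks the TRPC4 channel at some tested dose, yielding a dose curve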).
For assay [10], the target named is Short transient receptor potential channel 6 (Mus musculus) (UniProt Q61143). The experiment in a line: inhibition of mouse TRPC6 channel, confirmation, selectivity assay for TRPC4 inhibitor project, cell-based, HEK293, membrane potential dye, duplicate (AID 434948;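 active = active in primary screen and both duplicates, each dropping signal beyond three positive-control SD with fluorescence still positive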). The following applies: HEK293 TRPC6, membrane potential dye fluorescence, at 10 µM, stimulated with maximal-effect acetylcholine; active compounds read high.
Chain of Short transient receptor potential channel 6 (Mus musculus) (Q61143 whole entry, looked up): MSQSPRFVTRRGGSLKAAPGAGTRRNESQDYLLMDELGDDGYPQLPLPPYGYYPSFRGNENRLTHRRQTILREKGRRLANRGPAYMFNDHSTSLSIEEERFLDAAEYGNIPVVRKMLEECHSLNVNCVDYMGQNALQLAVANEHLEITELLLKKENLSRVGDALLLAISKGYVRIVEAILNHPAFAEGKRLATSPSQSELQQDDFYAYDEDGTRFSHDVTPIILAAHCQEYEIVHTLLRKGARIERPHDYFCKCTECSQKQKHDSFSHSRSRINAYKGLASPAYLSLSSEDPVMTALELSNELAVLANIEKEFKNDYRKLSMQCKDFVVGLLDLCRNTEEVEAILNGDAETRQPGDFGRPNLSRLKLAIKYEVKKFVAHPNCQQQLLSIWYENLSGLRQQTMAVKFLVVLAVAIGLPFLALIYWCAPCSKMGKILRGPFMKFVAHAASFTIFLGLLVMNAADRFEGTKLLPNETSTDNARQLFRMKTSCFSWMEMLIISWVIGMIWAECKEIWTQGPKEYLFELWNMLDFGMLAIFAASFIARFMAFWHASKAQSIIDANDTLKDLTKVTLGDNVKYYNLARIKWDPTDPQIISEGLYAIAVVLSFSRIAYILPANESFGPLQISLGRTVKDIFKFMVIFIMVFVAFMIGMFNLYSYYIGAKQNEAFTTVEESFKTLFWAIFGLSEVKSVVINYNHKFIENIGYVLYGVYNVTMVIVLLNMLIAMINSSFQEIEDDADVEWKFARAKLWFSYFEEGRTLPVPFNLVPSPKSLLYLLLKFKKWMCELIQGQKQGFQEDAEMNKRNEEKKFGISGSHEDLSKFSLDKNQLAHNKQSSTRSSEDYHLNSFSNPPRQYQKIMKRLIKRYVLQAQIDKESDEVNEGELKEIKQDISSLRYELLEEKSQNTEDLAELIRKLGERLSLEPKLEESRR

Assay [11] has the same target. The assay is described as follows: activation of mouse TRPC6 channel, confirmation, selectivity assay for TRPC4 activator project, cell-based, HEK293, membrane potential dye, duplicate (AID 434950;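 active = membrane potential signal rise above negative control mean plus 3 SD in both duplicates, also active in the earlier TRPC4 screen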). The following applies: HEK293 TRPC6, membrane potential fluorescence, at 10 µM; active compounds read high.
The target is the same in assay [12]. The assay is described as follows: TRPC6 potentiation by TRPC4 potentiator hits, confirmation, selectivity assay for TRPC4 potentiator project, HEK293 cells, membrane potential dye, duplicate (AID 434952;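 active = compound raising the membrane signal above positive-control mean plus 3 SD in both repeats, and a primary screen hit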). The following applies: HEK293 TRPC6, membrane potential dye fluorescence, at 10 µM, maximal acetylcholine added after compound; active compounds read high.
Assay [13] deals with Short transient receptor potential channel 4 (Mus musculus) (UniProt Q9QUQ5). The experiment in a line: calcium flux activators in TRPC4/5HT1a cells, counter-screen for TRPC4 activator project, cell-based, second counter screen, HEK293 TRPC4/5HT1a, Fluo-4 (AID 434977;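 active = calcium signal rise above buffer-control mean plus 5 SD in both duplicates, and also a hit in the primary screen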). Particulars: Fluo-4 calcium flux, at 10 µM; active compounds read high.
Chain of Short transient receptor potential channel 4 (Mus musculus) (Q9QUQ5 whole entry, looked up): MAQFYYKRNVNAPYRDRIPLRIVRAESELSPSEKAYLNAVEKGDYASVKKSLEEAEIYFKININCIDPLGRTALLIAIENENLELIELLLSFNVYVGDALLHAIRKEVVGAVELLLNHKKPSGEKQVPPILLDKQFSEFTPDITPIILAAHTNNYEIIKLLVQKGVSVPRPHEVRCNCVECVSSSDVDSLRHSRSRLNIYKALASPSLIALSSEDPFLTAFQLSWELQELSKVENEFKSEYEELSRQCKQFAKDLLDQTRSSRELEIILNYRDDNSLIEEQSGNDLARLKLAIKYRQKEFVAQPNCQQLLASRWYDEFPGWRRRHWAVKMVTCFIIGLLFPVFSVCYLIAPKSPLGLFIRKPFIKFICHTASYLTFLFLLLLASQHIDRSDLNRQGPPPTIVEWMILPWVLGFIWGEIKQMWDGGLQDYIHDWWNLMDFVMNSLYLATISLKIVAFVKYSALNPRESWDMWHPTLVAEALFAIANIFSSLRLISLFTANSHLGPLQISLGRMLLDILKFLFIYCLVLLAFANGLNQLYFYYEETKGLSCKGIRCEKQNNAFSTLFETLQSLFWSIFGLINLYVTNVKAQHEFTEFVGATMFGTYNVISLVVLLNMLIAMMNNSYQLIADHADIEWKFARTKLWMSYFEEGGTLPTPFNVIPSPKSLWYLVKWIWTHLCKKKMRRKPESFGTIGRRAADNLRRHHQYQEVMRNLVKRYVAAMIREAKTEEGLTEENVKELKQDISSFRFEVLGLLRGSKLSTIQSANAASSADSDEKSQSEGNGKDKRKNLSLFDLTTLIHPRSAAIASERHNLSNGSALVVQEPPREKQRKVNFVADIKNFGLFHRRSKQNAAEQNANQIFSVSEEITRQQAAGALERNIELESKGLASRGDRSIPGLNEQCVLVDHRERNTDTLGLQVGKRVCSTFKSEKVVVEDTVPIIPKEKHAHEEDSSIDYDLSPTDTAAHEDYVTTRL
Assay [14] can be described thus: calcium flux inhibitors in TRPC4/5HT1a cells, confirmation, counter-screen for TRPC4 inhibitor project, cell-based, second counter screen, HEK293 TRPC4/5HT1a, Fluo-4 (AID 434978;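 active = primary screen active whose calcium signal fell more than 3 SD beyond the full-serotonin control mean in both duplicate plates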;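 also: serotonin given first at submaximal then at maximal dose after compound preincubation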). The following applies: Fluo-4 calcium flux, at 10 µM, serotonin added to trigger calcium flux; active compounds read high.
Assay [15] has as its system TRPC4 (mouse), co-expressed with 5HT1a in HEK293. The experiment in a line: calcium flux potentiators in TRPC4/5HT1a cells, confirmation, counter-screen for TRPC4 potentiator project, cell-based, second counter screen, HEK293 TRPC4/5HT1a, Fluo-4 (AID 434979;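 active = signal rise over 3 SD above mean of control wells given weak agonist, in both repeats and first screen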). The following applies: Fluo-4 calcium flux, at 10 µM, serotonin added at its EC20 dose; active compounds read high.
Assay [16] can be described thus: calcium flux activation in mu-opioid HEK293 cells, confirmation, counter-screen for TRPC4 activator project, cell-based, HEK293 mu-opioid receptor line (AID 449723;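 active = hit in primary screen, with calcium signal over 5 SD above buffer well mean in both duplicates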;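 also: counter screen cells carry the mu-opioid receptor alone and lack TRPC4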). Particulars: Fluo-4 calcium fluorescence, at 10 µM; active compounds read high.
A short description of assay [17]: calcium flux enhancement in mu-opioid HEK293 cells, confirmation, counter-screen for TRPC4 allosteric potentiator project, cell-based, HEK293 mu-opioid receptor line (AID 449724;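 active = calcium signal rise more than 3 SD above the low-dose agonist control mean, in both duplicate plates and the primary screen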;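 also: HEK293 cells carrying mu-opioid receptor only with no TRPC4 channel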). The following applies: Fluo-4 calcium flux, at 10 µM, compound added before EC20 DAMGO stimulus; active compounds read high.

What is called inhibition is the percentage by which the read-out fell short of the control.

For part of these data: Entries with a potency or affinity are not part of this list. Calls of active or inactive are those of the source.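 The calls were made as follows, unless noted: active = earlier screen potentiator hit that boosts the TRPC4 ion channel at some dose, with a dose response; inactive = no potentiation, no dose response, or not a prior hit.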

`COc1cccc(C(=O)Oc2ccc(/C=N/Nc3ccc(C(=O)O)cc3)cc2OC)c1`: the outcome in assay [1], in [2], in assay [3], in assay [4], in [5] and in assay [6] was inactive. Besides, the result in assay [7], in [8], in assay [9], in [10], in assay [11] and in [12] was inactive. For the same compound, the result in [13], in assay [14], in assay [15], in assay [16] and in assay [17] was inactive.

In the case of `NNc1ccc(Cc2ccc(Cl)cc2Cl)nn1`, the result in assay [1], in [2], in [3], in [4], in assay [5] and in assay [6] was inactive. The outcome in assay [7], in [8], in [9], in [10], in assay [11] and in [12] was inactive. For the same compound, the result in assay [13], in assay [14], in assay [16] and in assay [17] was inactive. The potentiation in assay [15] was 15.2% (active).

Take `CN(C)CCCSc1nc(-c2ccccc2)nc2c1CCC2`: the outcome in [1], in [2], in assay [4], in assay [5], in assay [6] and in assay [7] was inactive. In addition, the result in [8], in assay [9], in assay [10], in assay [11], in assay [12] and in assay [13] was inactive. Besides, the outcome in assay [14], in assay [15], in assay [16] and in [17] was inactive. In [3], the potentiation was 8% (active).

Consider `COc1cc(NC(=O)C(C)Oc2ccccc2)cc(OC)c1` (stereo not given), for which the result in assay [1], in assay [2], in assay [3], in [4], in assay [5] and in assay [6] was inactive. Besides, the result in [7], in assay [8], in assay [9], in assay [10], in [11] and in [12] was inactive. For the same compound, the result in [13], in assay [14], in assay [15], in assay [16] and in assay [17] was inactive.

Turning to `CCCCN(C(=O)c1cccc2c(=O)c(C)c(-c3ccccc3)oc12)c1ccccc1`, the result in assay [1], in assay [2], in assay [3], in [5], in assay [6] and in assay [7] was inactive. Moreover, the result in [8], in [9], in assay [10], in assay [11], in assay [12] and in assay [13] was inactive. The outcome in assay [14], in [16] and in assay [17] was inactive. The potentiation in assay [4] is 15% (active); in assay [15], 12.4% (active).

As to `NS(=O)(=O)c1ccc(Oc2ccc(S(N)(=O)=O)cc2)cc1`, the result in [1], in [2], in [3], in assay [4], in assay [5] and in assay [6] was inactive. In addition, the outcome in assay [7], in [8], in [9], in assay [10], in assay [11] and in assay [12] was inactive. The outcome in assay [13], in assay [14], in [15], in [16] and in [17] was inactive.

In the case of `O=C(NCCCN1CCOCC1)C1CCN(S(=O)(=O)c2c(Cl)cccc2Cl)CC1`, the result in [1], in [2], in assay [3], in assay [4], in assay [5] and in assay [6] was inactive. Further, the result in [7], in [8], in assay [9], in [10], in assay [11] and in assay [12] was inactive. The outcome in [13], in assay [14], in [15], in assay [16] and in assay [17] was inactive.

On to `CC(=O)C1=C(O)C(=O)N(Cc2ccco2)C1c1ccc2c(c1)OCO2` (stereo not given), for which the result in [1], in assay [2], in assay [3], in assay [4], in assay [7] and in assay [8] was inactive. Also, the outcome in assay [9], in assay [10], in [11], in assay [12], in assay [13] and in [14] was inactive. The result in assay [15], in assay [16] and in assay [17] was inactive. Besides, the inhibition in assay [5] was 94% (active); in [6] it was 47% (active).

Take `Cc1cc(C)nc(Nc2nc(=O)c3ccccc3s2)n1`: the outcome in [1], in [2], in assay [5], in assay [6], in assay [7] and in assay [8] was inactive. Also, the outcome in [9], in assay [10], in assay [11], in assay [12], in assay [13] and in assay [14] was inactive. Besides, the result in assay [16] and in assay [17] was inactive. The potentiation was 10% (active) in assay [3], 82% (active) in [4] and 81.3% (active) in assay [15].

On to `NC(=S)N/N=C1/CCSc2ccc3ccccc3c21`, for which the result in assay [1], in assay [2], in assay [3], in [5], in assay [6] and in assay [7] was inactive. Further, the outcome in [8], in assay [9], in assay [10], in [11], in assay [12] and in [13] was inactive. Also, the outcome in assay [14], in assay [16] and in [17] was inactive. For the same compound, the potentiation in assay [4] is 25% (active); in assay [15] it was 18.7% (active).

Turning to `O=C(O)c1ccc(N2CCN(C(c3ccccc3)c3ccccc3)CC2)c([N+](=O)[O-])c1`, the result in assay [1], in assay [2], in [3], in assay [4], in assay [5] and in [6] was inactive. Moreover, the outcome in assay [7], in assay [8], in assay [9], in assay [10], in [11] and in [12] was inactive. The result in assay [13], in [14], in assay [15], in assay [16] and in assay [17] was inactive.

As for `O=C(CNc1ccc(Br)cc1)c1ccc(O)cc1`, the result in assay [1], in [2], in assay [3], in assay [4], in assay [6] and in assay [7] was inactive. Besides, the result in assay [8], in assay [9], in assay [11], in assay [12], in assay [13] and in assay [14] was inactive. Also, the outcome in assay [15], in [16] and in assay [17] was inactive. Further, the figures for the inhibition in [5] and in assay [10] were 82% (active) and 60.5% (active), respectively.

Consider `Cc1[nH]nc(-c2ccc(O)cc2O)c1-c1nc2ccccc2s1`, for which the outcome in assay [1], in [2], in assay [3], in assay [4], in assay [5] and in assay [6] was inactive. In addition, the result in assay [7], in [8], in [9], in [10], in assay [11] and in assay [12] was inactive. In addition, the result in assay [13], in assay [14], in assay [15], in [16] and in [17] was inactive.

Regarding `CN1CCN(Cc2cccc(Oc3ccc(Cl)cc3)c2)CC1`, the result in assay [1], in assay [2], in [4], in assay [5], in assay [6] and in assay [7] was inactive. Further, the result in assay [8], in [9], in assay [10], in assay [11], in [12] and in assay [13] was inactive. For the same compound, the result in [14], in assay [16] and in assay [17] was inactive. Besides, the values for the potentiation in [3] and in [15] were 22% (active) and 15.1% (active), respectively.

Regarding `COc1cc(COCC(O)CN2CCN(CCN3C(=O)c4cccc5cccc(c45)C3=O)CC2)cc(OC)c1OC` (stereo not given), the result in [1], in [2], in [3], in assay [4], in assay [5] and in assay [6] was inactive. The result in assay [7], in assay [8], in [9], in [10], in assay [11] and in [12] was inactive. Further, the outcome in assay [13], in assay [14], in assay [15], in [16] and in [17] was inactive.
